# Screening results deposited in PubChem by The Scripps Research Institute Molecular Screening Center.
# An excerpt weighted towards active compounds, which were near 3.5% of everything screened.
# GPR151 activ = human GPR151 activation; activation, % at 11.2 µM; 650,000 tested, 1% active; PathHunter beta-arrestin GPR151 cells, luminescence; Q8TDV0; in the data active means activation above about 4.9%;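 further: 0% = median of compound wells and 100% = cells with positive control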
# TEAD-YAP block = TEAD-YAP interaction inhibition; HEK-TIYL cells, TEAD-Gal4/YAP UAS-luciferase luminescence; inhibition, % at 9.12 µM; 640,000 tested, 1.4% active; AID 1259422; in the data active means inhibition above about 32%;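 further: 0% = median of test compound wells and 100% = reference inhibitor wells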
# MITF inh = blocks human microphthalmia-associated transcription factor; O75030; AlphaScreen MITF homodimerization, bead proximity signal; inhibition, % at 2.6 µM; 650,000 tested, 0.91% active; AID 1259374; in the data active means inhibition above about 50%;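 further: 0% = vehicle wells with protein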
# FBW7 act = human FBW7 E3 ligase activation, primary screen | Q969H0 | AlphaScreen FBW7–phospho-cyclin E peptide binding, activator screen | normalized activity (activation), % at 26.1 µM | 650,000 tested, 0.13% active | AID 1259310; in the data active means normalized activity above about 1.9%;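 further: purified mutant Fbw7 with reduced substrate affinity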
# Target sequence (Q969H0 whole entry, looked up): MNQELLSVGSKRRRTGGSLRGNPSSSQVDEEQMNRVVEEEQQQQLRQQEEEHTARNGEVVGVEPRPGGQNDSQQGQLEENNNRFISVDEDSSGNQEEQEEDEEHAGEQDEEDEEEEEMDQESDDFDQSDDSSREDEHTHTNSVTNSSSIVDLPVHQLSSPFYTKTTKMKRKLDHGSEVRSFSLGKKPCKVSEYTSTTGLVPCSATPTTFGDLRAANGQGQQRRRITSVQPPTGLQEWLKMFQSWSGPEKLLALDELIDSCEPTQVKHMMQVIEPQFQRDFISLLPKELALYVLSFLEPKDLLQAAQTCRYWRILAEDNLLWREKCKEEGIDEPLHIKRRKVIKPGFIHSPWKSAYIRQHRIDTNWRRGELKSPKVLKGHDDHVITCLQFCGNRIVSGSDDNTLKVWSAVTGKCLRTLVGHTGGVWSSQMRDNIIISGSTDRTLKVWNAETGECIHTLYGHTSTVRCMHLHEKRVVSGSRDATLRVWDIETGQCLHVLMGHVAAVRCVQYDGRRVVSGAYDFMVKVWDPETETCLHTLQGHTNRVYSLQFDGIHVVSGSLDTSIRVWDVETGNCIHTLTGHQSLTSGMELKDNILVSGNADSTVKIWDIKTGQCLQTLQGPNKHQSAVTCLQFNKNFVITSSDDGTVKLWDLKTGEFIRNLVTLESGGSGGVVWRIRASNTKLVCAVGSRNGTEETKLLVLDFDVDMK
# * = called active by the depositor.
SMILES,GPR151 activ,TEAD-YAP block,MITF inh,FBW7 act
CC(=O)OC1c2cc(C)ccc2NC(c2ccc(F)cc2)C1(C)C (centres undefined),0.4,33.8*,8.8,-0.2
COc1cc(/C=C2\SC(=Nc3ccc(F)cc3)NC2=O)cc(OC)c1OC,0.2,2.9,2.2,0.0
Cc1ccc(CN=C(N)Nc2nc(C)cc(C)n2)cc1,1.6,54.0*,-0.2,-0.2
Clc1cc(Cl)cc(CNc2ccc(-c3cccnc3)cn2)c1,-1.4,-17.7,20.9,-0.2
O=C(O)c1c(O)c2ccccc2[nH]c1=O,-1.4,2.8,8.6,0.5
Fc1ccc(CSc2nnnn2-c2ccc3c(c2)OCO3)c(Cl)c1,-0.1,51.0*,2.3,-0.1
C=CCN1/C(=C/C(=C/c2sc3ccccc3[n+]2CC=C)CC)Sc2ccccc21,3.7,82.8*,51.9*,-0.3
COc1ccc(N=CC2=C(O)c3ccccc3C2=O)cc1OC,-1.8,11.5,10.1,0.1
CC(=O)N/C(=C\c1ccc(Cl)cc1)C(=O)NCCN1CCOCC1,-0.4,-14.0,8.4,-0.1
Cc1cc2c(N3CCN(c4ccccn4)CC3)ncnc2s1,1.3,41.0*,19.1,0.1
Cc1nnc2n1CCN(C(=O)/C(F)=C/c1ccccc1)CC2,-0.3,-5.3,-3.6,1.9*
COc1ccccc1C(=O)Nc1noc2ccccc12,-4.7,27.3,14.8,0.1
c1ccc(Nc2ncnc3nc(-c4ccc(N5CCOCC5)nc4)[nH]c23)cc1,1.9,53.6*,25.6,0.3
CCOc1cc(/C=N/Nc2nc3c(c(=O)n(C)c(=O)n3C)n2Cc2ccccc2)ccc1O,-1.0,43.7*,0.3,0.1
COc1cccc(OC)c1OCCN1CCNCC1,0.2,-7.3,2.9,-0.1
COc1ccc(NC(=O)C(C)n2ncn3cccc3c2=O)cc1OC (centres undefined),0.5,-9.0,6.8,-0.1
CN1CCC(Nc2ccc3c(c2)CCN3S(C)(=O)=O)CC1,-1.6,9.3,13.5,0.1
CC12CCc3ccccc3C1(C)OC(=O)O2 (centres undefined),-0.7,12.0,4.6,0.0
CCOC(=O)CSc1nc2c(sc(=S)n2CCc2ccccc2)c(=O)n1-c1ccc(Br)cc1,-0.5,-7.1,-0.8,0.1
CS(=O)(=O)c1ccc(Sc2nc3ccccc3s2)c([N+](=O)[O-])c1,0.2,64.4*,4.5,-0.1
NC(=O)c1ccc(-c2nc(NCc3nc4ccccc4[nH]3)c3ncn(-c4ccsc4)c3n2)cc1,1.4,82.9*,17.5,0.3
Cc1nc(C)c2c(=O)cc(-c3ccccc3)[nH]c2n1,-1.0,52.2*,-1.9,-0.1
NC(=O)NN1C(=O)/C(=C/c2ccco2)SC1=S,-0.4,-1.9,68.7*,-0.8
COc1ccccc1-c1csc(NC(=O)c2cc([N+](=O)[O-])ccc2Cl)n1,0.9,33.5*,-2.8,0.0
Fc1ccc(CN2CCC(N3CCCCC3)CC2)cc1,-0.3,9.8,45.4,-0.2
SMILES,GPR151 activ,TEAD-YAP block,MITF inh,FBW7 act
O=C(c1cc2ccccc2cc1O)N1CCCCC1,-1.0,-2.3,2.7,-0.1
Cc1cc(C)c2nc(SCC(=O)Nc3cc(C(N)=O)cc(C(N)=O)c3)cc(C)c2c1,0.1,-11.2,-12.4,0.1
O=C(Nc1ccc(OCc2ccccc2)cc1)c1ccc(CN2CCOCC2)cc1,1.1,48.7*,6.6,0.1
CC(=O)N1CCc2cc(Br)cc(S(=O)(=O)N3CCCCC3)c21,0.5,-4.4,15.4,0.0
CC(=O)Nc1ccc(NC(=O)c2ccccc2)c(C)c1,1.9,3.7,1.0,11.8*
Cc1cc(-c2cnc(N3CCCC3)nc2C2CCCN(C(=O)c3ccco3)C2)on1 (centres undefined),-0.2,51.0*,0.4,-0.1
O=C(NC1CCCCCC1)c1cccc2[nH]ncc12,-5.2,84.3*,4.9,0.0
COC(=O)c1ccc(Cl)cc1NC(=O)c1cc(OC)ccc1Br,-1.1,36.7*,-2.9,0.0
c1csc(-c2nc3cnccn3c2NCC2CCCO2)c1 (centres undefined),-0.5,-19.3,4.1,0.5
CN(CCc1nc2ccc(F)cc2[nH]1)C(=O)c1cc(COc2cccc3cnccc23)on1,0.1,55.1*,1.9,0.1
COc1ccc(OC)c(NC(=O)CNC(=O)c2nn(-c3ccc(OC)c(Cl)c3)c(=O)c3ccccc23)c1,0.6,35.6*,2.2,-0.1
CN1CCN(c2ccc(-c3nc(NCCN4CCOCC4)c4ncn(-c5ccsc5)c4n3)cc2)CC1,2.1,9.5,-2.1,-0.1
